# TRHR agonist – agonists of human TRH receptor | 360,000 compounds, 0.18% hits | TRHR cells, calcium flux fluo-8, FDSS agonist mode | activation, % at 2 µM; in the data active = activation above about 30%; note: 0% is about no effect
# Target sequence (P34981 whole entry, looked up): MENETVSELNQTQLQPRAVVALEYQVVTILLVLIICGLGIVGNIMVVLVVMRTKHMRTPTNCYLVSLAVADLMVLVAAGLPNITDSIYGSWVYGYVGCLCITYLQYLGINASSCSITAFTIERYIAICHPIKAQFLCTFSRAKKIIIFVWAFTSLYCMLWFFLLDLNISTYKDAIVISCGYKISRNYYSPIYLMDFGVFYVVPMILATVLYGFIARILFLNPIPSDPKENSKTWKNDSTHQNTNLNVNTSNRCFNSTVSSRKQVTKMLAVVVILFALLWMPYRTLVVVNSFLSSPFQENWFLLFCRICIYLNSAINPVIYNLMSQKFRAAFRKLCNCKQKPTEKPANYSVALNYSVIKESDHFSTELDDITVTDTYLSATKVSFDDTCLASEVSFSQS
#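 Read-out: compound-evoked intracellular calcium rise in TRHR cells, fluo-8 dye, kinetic FDSS fluorescence at 1 s/cycle following a 10-cycle baseline. Cells cultured overnight before dye loading (30 min–1.5 h, RT).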
# KCNH2 WT inh – blocks the wildtype human KCNH2 potassium channel | 340,000 compounds, 0.37% hits | Q12809 | activity change, % at 1.84 µM | AID 720551 | U2OS, BacMam KCNH2, thallium flux FluxOr; hits give low values;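 active = maximum activity change below -70%; inconclusive = maximum activity change between -70% and -50%; inactive = maximum activity change above -50%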; note: % is set by controls: 0 for no effect and ±100 for the full control effect
#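 U2OS cells transduced with wild-type KCNH2 virus are loaded with FluxOr dye for 45 min, and thallium flux is measured in kinetic reads before and after stimulation buffer. Rate constants are normalized to DMSO controls.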
# TRHR enhancer – TRH receptor (human) allosteric enhancement; P34981; TRHR cells, fluo-8 calcium fluorescence, EC20 TRH enhancement; enhancement, % at 2 µM; 360,000 compounds, 0.66% hits; in the data active = enhancement above about 30%; note: 0% is about no effect
#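 Enhancer read-out: after compound pinning and an initial kinetic agonist-mode read, an EC20 of TRH (10 nM final) was injected and fluo-8 calcium signal (Ex 480/Em 530) followed at 1 s/cycle for 100 cycles in TRHR-expressing cells.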
# TRPML1 blocker – inhibitors of human TRPML1 channel | Q9GZU1 | TRPML1-inducible cells, Ca2+ dye fluorescence, FDSS; hits give low values; inhibition of EC80 agonist-evoked calcium signal | activity change, negative = inhibition, % (concentration not given with the values) | 390,000 compounds, 0.02% hits | AID 624415; in the data active = activity change below about -50%; inconclusive = between about -30% and that limit;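 note: stimulus is agonist 54-4 at its EC80 concentration; % is set by controls: 0 for no effect and ±100 for the full control effect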
#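 Calcium fluorescence in TRPML1-DL cells induced overnight with Tet: a 110 s read after compound pin addition, then a 110 s antagonist read after challenge with 54-4 at 4 uM final (EC80).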
# TRPML1 ag – human mucolipin-1 channel agonism; Q9GZU1; TRPML1-expressing cells, Ca2+ dye fluorescence, FDSS; activation, % (test concentration not listed); 410,000 compounds, 0.12% hits; AID 624414; in the data active = activation above about 50%; inconclusive = mostly about 30% to 49%; note: 0% is about no effect
#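 Kinetic FDSS Ca2+ read in Tet-induced TRPML1-DL cells (ABD Ca8 dye plus quencher, 45-90 min RT loading): baseline, then compound, then 110 s agonist window; EC80 agonist 54-4 at 4uM final added afterwards for a 110 s antagonist window.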
# KCNH2 3.1 inh – KCNH2 3.1 (human) potassium channel inhibition | AID 720553 | activity change, % (tested at about 1.8 µM) | 340,000 compounds, 0.95% hits | U2OS KCNH2 3.1, thallium flux FluxOr; hits give low values;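 active = maximum activity change below -70%; inconclusive = maximum activity change from -70% to -50%; inactive = maximum activity change above -50%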;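 note: thallium influx rate constant from kinetic fluorescence after stimulation buffer; % is set by controls: 0 for no effect and ±100 for the full control effect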
#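 Thallium flux via FluxOr fluorescence (Red40 quencher, 45 min loading) in U2OS cells virally expressing the KCNH2 3.1 isoform (1.77 x 10^8 /mL virus, overnight at 37 C). Rate constants from 2-min kinetic reads post-stimulation, normalised to positive and negative controls.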
# * hit, by the source's call; ? = inconclusive; . = no result shown. Rows were chosen to be rich in hits. Some 1.7% of all compounds tested hit in one or more screens of this group.
SMILES,TRHR agonist,KCNH2 WT inh,TRHR enhancer,TRPML1 blocker,TRPML1 ag,KCNH2 3.1 inh
CCN(CC)c1ccc(/C=C(\C#N)c2nc(-c3cccs3)c(NC(C)=O)s2)cc1,63.5*,.,8.8,.,.,.
CC(C)(C)OC(=O)N1CCC(c2c(C(=O)N3CCC(c4ccccc4)C3)cnn2-c2cccc(Cl)c2)CC1 (centres undefined),24.0,.,-12.1,-9.8,56.9*,.
CCCCCOc1c(Cl)cc(C(=O)N(Cc2ccc(C)o2)C2CCS(=O)(=O)C2)cc1Cl (centres undefined),-1.5,.,27.4,26.6,0.7,.
COc1cc2c(cc1OC)-c1cc(Nc3ccc(C(=O)O)cc3)nc(=O)n1CC2,0.4,7.2,0.9,27.6,-0.2,-93.0*
CCCOCCOC(=O)C1=C(C)NC(=O)NC1c1cc(Cl)c(O)c(OC)c1 (centres undefined),-0.2,-6.2,-2.6,26.5,0.5,-72.3*
COCCCn1cc(CN2CC(N3CCSCC3)CS2(=O)=O)nn1 (centres undefined),.,.,.,.,-0.2,.
COc1ccc(CN2CCC(C(=O)Nc3ccc(Oc4cccnc4)cc3)CC2)c(C)c1C,1.5,4.8,3.6,25.4,0.3,-74.3*
CCOc1ccc(NC(=O)CSc2oc(-c3ccco3)nc2S(=O)(=O)c2ccccc2)cc1,0.0,.,-9.2,16.8,-0.7,.
Cc1ccccc1CC1CCN(CCCNC(=O)Nc2ccccc2)CC1,0.4,30.3,3.0,1.7,-0.7,-80.3*
CCn1c(O)c(/C=C/C=C/C=Nc2ccccc2)sc1=S,0.7,-225.9*,3.1,84.0,-0.1,-183.8*
O=C(CN(Cc1ccccc1)S(=O)(=O)c1ccc(Cl)cc1)NCC1CCCO1 (centres undefined),0.3,0.0,-0.8,-7.4,-0.3,-3.8
CN1CCN(c2ccc(NC(=S)NC(=O)c3cccc4c(Br)cccc34)cc2)CC1,0.0,-36.5,-5.7,-0.9,-0.5,-82.7*
CC(NC(=O)CSc1nnnn1C1CC1)c1ccccc1Br (centres undefined),.,2.6,.,-12.9,-0.8,-36.1
O=C(Nc1ccc(S(=O)(=O)N2CCOCC2)cc1)c1ccc2c(c1)S(=O)(=O)c1ccccc1C2=O,1.2,-0.4,-1.8,51.9,-0.2,-19.7
COc1ccccc1CNC(=O)C1CCCN(S(=O)(=O)c2cccs2)C1 (centres undefined),0.0,-22.5,40.3*,-2.8,0.8,12.2
Clc1ccc(-c2csc(N/N=C/c3cccnc3)n2)c(Cl)c1,0.2,?,9.7,1.9,2.0,-111.7*
CC(C)NS(=O)(=O)c1ccc(NC(=S)NC(=O)c2ccc(-c3ccccc3)cc2)cc1,0.0,0.6,11.4,15.7,3.2,-75.2*
Cc1nc(N2CCN(c3ccccn3)CC2)c2c(C)c(C(=O)Nc3c(C)cc(Br)cc3C)sc2n1,-0.8,1.2,-1.3,-2.4,0.0,-80.3*
COc1ccccc1Oc1coc2c(CN3CCOCC3)c(O)ccc2c1=O,-0.1,-2.4,36.8*,8.9,-0.1,8.6
CCn1c(=O)n(CC)c2cc(N3CCCCC3)c(NC(=O)Nc3cc(Cl)ccc3OC)cc21,0.2,.,-1.3,9.4,2.8,.
CSc1cccc(NC(=O)N2CCN(C)CC2)c1,0.4,-9.2,36.5*,0.7,0.1,0.0
Cc1cccc(CN2CCN(C3CN(Cc4cn(Cc5ccccc5C(F)(F)F)nn4)S(=O)(=O)C3)CC2)c1 (centres undefined),.,.,.,.,-0.6,.
Cc1ccc2[nH]c(=O)c(CN(Cc3ccccc3)C(=S)NCCCN(C)C)cc2c1,0.3,12.4,33.7*,10.2,-0.4,-4.1
Cc1sc2ncn(CC(=O)NCCCC(=O)N3CCC(C)CC3)c(=O)c2c1C,-0.3,-5.3,-1.6,6.2,-1.0,5.4
CC(OC(=O)c1cc(Br)ccc1O)C(=O)Nc1ccc(S(=O)(=O)N2CCCC2)cc1 (centres undefined),0.9,-2.8,-6.4,-1.4,-0.5,-90.9*
SMILES,TRHR agonist,KCNH2 WT inh,TRHR enhancer,TRPML1 blocker,TRPML1 ag,KCNH2 3.1 inh
O=C(NCCc1csc2nc(-c3ccccc3F)nn12)c1ccccc1C(F)(F)F,-0.4,.,0.9,-11.8,1.8,.
O/N=C(\Cc1cscn1)c1ccc(O)cc1O,0.1,-7.1,17.3,-2.8,-0.6,0.4
CCN(C(=O)CSc1n[nH]c(N)n1)c1cccc2ccccc12,.,-5.9,.,-19.4,-0.2,2.3
Cn1c(=O)c(C(=O)CN2CCN(S(=O)(=O)c3ccccc3)CC2)c(N)n(Cc2ccccc2)c1=O,0.1,1.3,4.0,0.1,0.2,3.3
COc1ccc(N2CCN(C(=O)COC(=O)c3nc(Cl)ccc3Cl)CC2)cc1,.,2.8,.,14.7,-0.6,-1.7
Cc1ccc(C2C3=C(CCCC3=O)OC3=C2C(=O)CCC3)cc1,-1.2,8.5,39.9*,1.0,-0.4,2.7
COc1cccc(Cn2cc(N)cn2)c1,0.1,.,32.3*,2.1,0.9,4.6
CCOc1ccc(Nc2c(S(=O)(=O)c3ccc(Cl)cc3)cnc3ccc(OC)cc23)cc1,0.1,.,-9.6,-7.7,0.4,.
CC(=O)c1c(C)[nH]c(C(=O)Nc2ccc(F)cc2F)c1C,-1.2,-1.0,36.0*,16.7,0.2,12.6
Nc1ccc(Sc2nc3ccccc3[nH]2)cc1,0.0,-83.6*,-6.0,-15.7,-0.1,7.5
Cc1ccc(NC(=S)Nc2cccc3cnccc23)c(C)c1,0.1,1.2,-0.7,4.6,-0.4,2.5
COc1ccc(C)cc1NC(=O)Nc1ccccc1,-1.0,-136.9*,2.3,87.9,-0.2,-134.5*
O=C(CCC1CCCCC1)NCCN1C2=NC[C@@H](Cc3ccccc3)N2C[C@H]1Cc1ccc(O)cc1,0.9,-116.4*,-1.8,11.8,1.0,-98.7*
Cc1nc(SCC(=O)Nc2cccc(Cl)c2)n[nH]1,0.2,1.5,3.1,-11.0,-0.9,0.1
O=C(Nc1cc(C(F)(F)F)ccc1F)C1Cc2c(-c3ccccc3Oc3ccccc3)ccnc2O1 (centres undefined),.,.,.,.,0.2,.
COc1ccccc1CNC(=O)C1CCCN(S(C)(=O)=O)C1 (centres undefined),0.4,5.6,-4.9,1.4,0.8,-5.9
CN(C1=C(NC(=O)c2ccc(Cl)cc2)C(=O)c2ccccc2C1=O)c1ccccc1,-0.1,-153.0*,3.6,0.6,4.7,-97.6*
CCCC1O[C@@H]2C[C@H]3[C@@H]4CCC5=CC(=O)C=C[C@]5(C)[C@H]4[C@@H](O)C[C@]3(C)[C@]2(C(=O)CO)O1 (some centres undefined),0.6,-10.8,33.3*,3.2,0.8,-5.6
CN(C)CCNc1oc(COc2ccc(-c3ccccc3)cc2)nc1C#N,2.7,36.9,8.9,7.7,0.5,-72.3*

# Screening data: PubChem BioAssay, National Center for Advancing Translational Sciences (NCATS)
